Test results: PubChem BioAssay AID1259416 (Broad Institute, 2018)
Where “and” joins values, the source holds several entries; their conditions need not be identical. Equal entries are not always repeated. The campaign covered roughly 69,000 compounds. About 2,600 (3.8%) were called active. Rule as the data show it: active = activity change below about -70% (passing the limit was not always enough); inconclusive = no clear call, values can overlap the other calls. Only a selection was taken, and actives are over-represented in it overall. Some structures have more than one record in an assay (separate samples or runs), and their calls can disagree.

Assay: T. gondii growth inhibition with IFN-gamma, primary screen, cell-based (AID 1259416);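 also: host cells are HeLa cells infected with Toxoplasma gondii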
Conditions: Toxoplasma gondii growth in IFN-gamma-treated host cells; stronger effect = lower value; concentration not given here
With `COc1cccc(C2=NN(C(=O)C(C)C)C(O)(C(F)(F)F)C2)c1` (stereo not given) the activity change, negative = inhibition was -0.0765% (inactive).
In the case of `O=C(N[C@H]1C[C@H]2C(=O)NCC(=O)N2C1)c1cccc(Cn2cccn2)c1`, the activity change, negative = inhibition is reported as -5.16% (inactive).
For `Cc1cc(C)c(/C=C2\C(=O)Nc3ccccc32)[nH]1`, the activity change, negative = inhibition was 22% (inactive) and -75.5% (active).
With `CC1(C)[C@]2(C(=O)NCCCc3nc4ccccc4o3)CC[C@@]1(C)OC2=O` the activity change, negative = inhibition was 4.16% (inactive).
With `CC1=CC[C@@H]2CN(C(=O)c3cc(C(C)(C)C)[nH]c(=O)n3)C[C@@H]2C1` the activity change, negative = inhibition was 5.83% (inactive).
For `COc1ccc(-c2nc3c(s2)CN(S(=O)(=O)c2cccc(Cl)c2C)CC3)cc1`, the activity change, negative = inhibition was -94.8% (active).
With `c1ccc2c(-c3noc4c3CN(CC3CCCO3)CC4)cccc2c1` (stereo not given) the activity change, negative = inhibition was -4.04% (inactive).
In the case of `CCSc1nc(CC(=O)NCc2nnc3n2CCC3)cs1`, the activity change, negative = inhibition is reported as -48.7% (inactive).
With `O=C(CCCn1cnnn1)N1CCc2onc(-c3cccc(F)c3)c2C1` the activity change, negative = inhibition was -6.14% (inactive).
With `O=C(COc1ccccc1Cl)Nc1ccc(Oc2ccc(F)cc2)c(C(F)(F)F)c1` the activity change, negative = inhibition was -7.01% (inactive).
In the case of `C[C@H]1CN([C@@H](C)CO)C(=O)c2cccc(NC(=O)C3CCOCC3)c2O[C@@H]1CN(C)C(=O)Nc1cccc2ccccc12`, the activity change, negative = inhibition is reported as 5.47% (inactive).
In the case of `COc1ccccc1-n1cc(CNC(=O)c2ccc(=O)n(C)c2)cn1`, the activity change, negative = inhibition is reported as 1.65% (inactive).
With `Cc1ccccc1C(=O)NCCc1csc(-c2ccc(F)cc2)n1` the activity change, negative = inhibition was -18% (inactive).
For `Cc1nn(C)c2c1C(c1cc(F)ccc1-n1cccn1)CC(=O)N2` (stereo not given), the activity change, negative = inhibition was -37.8% (inactive).
With `O=C(c1cc(COc2c(F)cccc2F)on1)N1CCCC1c1ccco1` (stereo not given) the activity change, negative = inhibition was 1.77% (inactive).
For `Cc1nc(N)nc(C)c1CC(=O)N1CCC2(CCOCC2)CC1`, the activity change, negative = inhibition was -82.2% (active).
With `Cn1cc(-c2ccncc2)c(-c2ccc(OCc3ccc4ccccc4n3)cc2)n1` the activity change, negative = inhibition was -77.6% (active).
For `N#C/C(=C\c1ccc(O)c(O)c1)C(=O)NCc1ccccc1`, the activity change, negative = inhibition was 5.59% (inactive).
With `Cn1nnc(-c2ccc(C(=O)NC(CN3CCCCC3)c3ccccc3)cc2)n1` (stereo not given) the activity change, negative = inhibition was -0.396% (inactive).
With `CNc1ccc(Cl)cc1C(=O)NCCN(C)S(C)(=O)=O` the activity change, negative = inhibition was -31% (inactive).
For `COc1cc(CCC(C)NC(=O)c2ccc(C)cc2)ccc1OC(=O)c1ccc(C)cc1` (stereo not given), the activity change, negative = inhibition was -12.5% (inactive).
For `CCSCCN(C(=O)c1nnc2nc(C)cc(C)n12)C1CCCCC1`, the activity change, negative = inhibition was -3.21% (inactive).
In the case of `COc1ccc(OC)c(NC(=O)Cn2c(=O)cc(C(=O)N3CCCCC3)c3ccccc32)c1`, the activity change, negative = inhibition is reported as 5.37% (inactive).
In the case of `CN(C)C(=O)C[C@]12COC[C@H]1CN(Cc1ccc3ccccc3n1)C2`, the activity change, negative = inhibition is reported as -5.46% (inactive).
With `CC1CCN(c2cncnc2-n2cc(NC(=O)CC3CCCCC3)cn2)CC1` the activity change, negative = inhibition was -88.5% (active).
For `O=S(=O)(c1ccc(Cl)c(Cl)c1)N1CCC2(CC1)Nc1ccccc1-n1cccc12`, the activity change, negative = inhibition was 43% (inactive).
For `Cc1cccc(C2c3[nH]c4ccccc4c3CCN2C(=O)C(=O)CCc2ccccc2)n1` (stereo not given), the activity change, negative = inhibition was -13.8% (inactive).
With `C[C@@H]1CN([C@@H](C)CO)C(=O)CCCn2cc(nn2)CO[C@H]1CN(C)S(=O)(=O)c1ccc(-n2cccn2)cc1` the activity change, negative = inhibition was -114% (active).
For `Cc1ccc2c(c1C)-n1cccc1C1(CCN(S(=O)(=O)c3ccc(C4CCCCC4)cc3)CC1)N2`, the activity change, negative = inhibition was 30.2% (inactive).
With `COc1ccccc1C(=O)NCCc1csc(-c2ccc(Cl)cc2)n1` the activity change, negative = inhibition was -74% (active).
With `CCCc1nc(C)c(CNC(=O)C2CCOC2)s1` (stereo not given) the activity change, negative = inhibition was -2.34% (inactive).
In the case of `CC1CCCN(C(=O)CCNc2c(-c3ccc(F)cc3)nc3cnccn23)C1` (stereo not given), the activity change, negative = inhibition is reported as 229% (inactive).
In the case of `CCCN(CCC)C(=O)NCCCCCCNC(=O)N(CCC)CCC`, the activity change, negative = inhibition is reported as -0.334% (inactive).
In the case of `CC(=O)Nc1ccc(NS(=O)(=O)c2ccc3oc(=O)ccc3c2)cc1`, the activity change, negative = inhibition is reported as 137% (inactive).
For `CC(C(=O)NC1CC1)N1CCc2[nH]nc(-c3ccc(-c4ccccc4)cc3)c2C1` (stereo not given), the activity change, negative = inhibition was 13.6% (inactive).
With `O=C(/C=C/c1ccc2c(c1)OCO2)NCc1ccc(F)cc1` the activity change, negative = inhibition was 2.56% (inactive).
For `CN(C)C(=O)c1cccc(-c2ccccc2[C@@H]2[C@@H](CO)N(C(=O)C3CCCCC3)[C@H]2C#N)c1`, the activity change, negative = inhibition was -9.68% (inactive).
In the case of `CN1CCC(NCCN(C)S(C)(=O)=O)CC1`, the activity change, negative = inhibition is reported as 12.1% (inactive).
For `O=C(C1CCN(S(=O)(=O)c2ccc3[nH]c(=O)ccc3c2)CC1)N1CCN(c2ccccc2F)CC1`, the activity change, negative = inhibition was 27.2% (inactive).
For `Cc1ccc(S(=O)(=O)Nc2ccc3c(c2)C(=O)N([C@@H](C)CO)C[C@@H](C)[C@H](CN(C)Cc2ccc(C(F)(F)F)cc2)O3)cc1`, the activity change, negative = inhibition was -72.9% (active).
With `O=C(NCc1ccccc1F)c1c(O)c2cccnc2n(-c2cccc(F)c2)c1=O` the activity change, negative = inhibition was -102% (active).
For `C[C@@H]1CCCCO[C@@H](CN(C)Cc2ccncc2)[C@H](C)CN([C@H](C)CO)C(=O)c2cc(NC(=O)Cc3ccccc3)ccc2O1`, the activity change, negative = inhibition was 318% (inactive).
With `COc1ccc(OC)c(NC(=O)N2CCc3nc(-c4ccc(C)cc4)sc3C2)c1` the activity change, negative = inhibition was -112% (active).
For `CN1C(=O)c2cc(NC(=O)c3ccc4c(c3)OCO4)ccc2OC[C@@H]2O[C@H](CC(=O)O)CC[C@H]21`, the activity change, negative = inhibition was 8.45% (inactive).
For `Cc1ccc(NC(=O)c2c(O)c3cccnc3n(-c3cccc(F)c3)c2=O)cc1F`, the activity change, negative = inhibition was 126% (inactive).
